Screening results: PubChem BioAssay, The Scripps Research Institute Molecular Screening Center
An excerpt weighted towards active compounds, which were near 3.5% of everything screened.
MITF inh: inhibitors of human MITF. O75030. AID 1259374. 0.91% of 650,000 active. inhibition, % at 2.6 µM. AlphaScreen MITF homodimerization, bead proximity signal; in the data active = inhibition above about 50%;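 note: 0% = vehicle wells with protein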
Target sequence (O75030 whole entry, looked up): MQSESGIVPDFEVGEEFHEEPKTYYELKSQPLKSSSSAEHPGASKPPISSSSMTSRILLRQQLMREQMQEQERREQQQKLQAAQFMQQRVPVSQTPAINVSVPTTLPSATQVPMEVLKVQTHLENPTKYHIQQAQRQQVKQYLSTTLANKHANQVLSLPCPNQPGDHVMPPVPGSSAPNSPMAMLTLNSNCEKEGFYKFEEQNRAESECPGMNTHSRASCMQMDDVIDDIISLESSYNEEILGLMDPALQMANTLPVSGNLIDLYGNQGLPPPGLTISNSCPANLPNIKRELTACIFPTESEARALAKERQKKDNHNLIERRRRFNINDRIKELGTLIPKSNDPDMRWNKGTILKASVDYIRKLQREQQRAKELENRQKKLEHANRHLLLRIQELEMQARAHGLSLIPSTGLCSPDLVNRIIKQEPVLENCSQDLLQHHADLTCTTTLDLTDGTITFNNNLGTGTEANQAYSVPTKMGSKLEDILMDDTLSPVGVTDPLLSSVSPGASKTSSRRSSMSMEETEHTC
GPR151 ag: activators of human GPR151 | Q8TDV0 | activation, % at 11.2 µM | PathHunter beta-arrestin GPR151 cells, luminescence | AID 1508602 | 1% of 650,000 active; in the data active = activation above about 4.9%;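 note: 0% = median of compound wells and 100% = cells with positive control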
FBW7 act: human FBW7 E3 ligase activation, primary screen; Q969H0; AlphaScreen FBW7–phospho-cyclin E peptide binding, activator screen; normalized activity (activation), % at 26.1 µM; 0.13% of 650,000 active; in the data active = normalized activity above about 1.9%;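 note: purified mutant Fbw7 with reduced substrate affinity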
TEAD-YAP inh: TEAD-YAP interaction inhibition; HEK-TIYL cells, TEAD-Gal4/YAP UAS-luciferase luminescence; inhibition, % at 9.12 µM; 1.4% of 640,000 active; in the data active = inhibition above about 32%;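 note: 0% = median of test compound wells and 100% = reference inhibitor wells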
GPR151 conf act: confirmation of human GPR151 activators | activation, % at 11.2 µM | shares compounds with GPR151 ag | GPR151 PathHunter beta-arrestin cells, luminescence, 90 min; % of EA-reagent control over plate median | AID 1508609 | 6,700 tested, under 10 active;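 active = mean percent activation across replicates above the confirmation screen cutoff of 4.91%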
GPR119 counter: GPR119 activation, counter-screen for GPR151 activators | 0.3% of 6,700 active | AID 1508611 | shares compounds with GPR151 ag | activation, % at 11.2 µM | GPR119 PathHunter beta-arrestin cells, luminescence, 90 min; 0 = compound-well median, 100 = enzyme-acceptor control;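 active = mean percent activation in the counterscreen above 29.09%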;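 note: counterscreen on off-target GPR119 to flag nonselective hits from the GPR151 activator screen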
Numbers without * were called inactive; . = not tested or not shown.

SMILES	MITF inh	GPR151 ag	FBW7 act	TEAD-YAP inh	GPR151 conf act	GPR119 counter
O=c1[nH]c2sc3c(c2c(=O)n1-c1ccccc1)CCCC3	3	0	0	6	.	.
CCOC(=O)N1CCN(C(=O)c2c[nH]c3ccc(S(=O)(=O)N4CCOCC4)cc3c2=O)CC1	4	1	0	-2	.	.
CCOC(=O)c1c(C)n(C)c2ccc(OCC(O)CNCc3ccco3)cc12 (centres undefined)	22	0	0	6	.	.
CN1C(=N)N(c2nc(N(C)C)nc(N(C)C)n2)CC1=O	-3	1	0	2	.	.
CCC(C)n1c(=N)c(C(=O)NC2CCCCC2)cc2c(=O)n3cccc(C)c3nc21 (centres undefined)	6	5.2*	0	5	0	-6
CC(C)CC(NCCC(O)c1ccccc1)C(=O)O (centres undefined)	8	8.3*	0	7	-1	6
CCN(C(=O)C1CCCN1S(=O)(=O)c1cccc2nsnc12)c1cccc(C)c1 (centres undefined)	17	8.2*	0	7	-1	2
CCOc1ccc(NC(=O)COc2ccc(C3C(C#N)=C(N)Oc4n[nH]c(C)c43)cc2)cc1 (centres undefined)	-2	0	0	-7	.	.
CC1(C)CC(=O)C2=C(C1)Nc1ccc3ccccc3c1C2c1ccc(Cl)c(Cl)c1 (centres undefined)	-10	0	0	-8	.	.
COCc1cc(CN2CCN3C(=O)[C@H](Cc4ccc(O)cc4)NC(=O)[C@H]3C2)ccc1OC	16	0	1	3	.	.
N#C/C(=C/c1cn(CC(=O)O)c2ccccc12)C(=O)Nc1ccc(Cl)cc1	3	8.5*	0	11	-1	-5
Cc1cc([N+](=O)[O-])ccc1-c1ccc(C(=O)NC(C)(C)C)o1	17	7.7*	0	-6	0	-3
COc1ccc2sc(N(Cc3cccnc3)C(=O)c3ccccc3[N+](=O)[O-])nc2c1	-3	8.6*	0	-1	-1	-1
CC(C)c1ccc(/C=C2N=C(/C=C/c3cccc(Cl)c3Cl)OC\2=O)cc1	0	3	1	-1	.	.
CCN(CC)C(=O)C1CCCN(c2nc(Nc3ccccc3)nc(N(CC)CC)n2)C1 (centres undefined)	3	5.7*	0	2	-1	-12
Cc1cccc(Nc2nc(-c3ccccn3)cs2)c1	-3	-2	-2	-13	.	.
Cc1ccc2c(c1)-c1c(cnn1CC(=O)NC1CC1)CO2	6	6.1*	1	21	0	-3
O=C(CN1C(=O)c2ccccc2C1=O)Oc1ccccc1-c1ccccc1	12	-2	1	-2	.	.
COc1cc(C2NC(=O)NC(C)=C2C(C)=O)cc(Br)c1OCc1ccccc1 (centres undefined)	19	5.7*	0	-8	2	10
CCOC(=O)c1c(C)[nH]c(NC(=O)Nc2ccc(F)cc2)c1C	-4	0	0	2	.	.
CC(C)Nc1ncnc2c1c(-c1ccccc1)cn2-c1cccc(Cl)c1	-11	-2	0	-37	.	.
CC(Sc1ncn(-c2ccccc2)n1)C(=O)Nc1ccccc1 (centres undefined)	0	5.9*	0	-6	-2	-5
COc1ccc(C[C@@H]2NC(=O)[C@H]3CN(C(=O)c4cc(Cl)cc(Cl)c4)CCN3C2=O)cc1	11	7.4*	0	-1	1	13
Cc1cccc(C)c1OCC(=O)Nc1ccccc1O	-3	-1	0	-2	.	.
CC(=O)C1=C(O)C(=O)N(CC#N)C1c1ccc(C)cc1 (centres undefined)	2	1	0	3	.	.
SMILES	MITF inh	GPR151 ag	FBW7 act	TEAD-YAP inh	GPR151 conf act	GPR119 counter
COC(=O)C(NC(=O)c1ccc(Br)cc1)c1ccccc1 (centres undefined)	-4	9.0*	0	16	2	12
CC(=O)c1ccc(NC(=O)c2ccc(S(=O)(=O)N3CCCC3)cc2)cc1	11	5.0*	0	1	-1	-13
CN(C)c1ccc(NC2CC(=O)N(c3cccc4ccccc34)C2=O)cc1 (centres undefined)	33	5.6*	0	5	0	4
CC1=C(C(=O)CN2CCN(c3ccccc3)CC2)N2C=CC=CC2N1 (centres undefined)	5	9.2*	0	7	1	7
COc1ccc(C2C(C#N)=C(N)Oc3n[nH]c(C)c32)c2ccccc12 (centres undefined)	-11	5.5*	0	-3	0	-7
CCN(CC(=O)Nc1nc2c(s1)C(=O)CC(C)(C)C2)c1ccccc1	12	1	0	9	.	.
CCN(CC)C(=O)c1cn(CCC#N)nc1-c1ccc(OC)c([N+](=O)[O-])c1	7	21*	0	-3	1	5
CC(=O)c1ccc(NC(=O)Nc2ccc(S(=O)(=O)N3CCCC3)cc2)cc1	9	-1	0	17	.	.
Cc1ccc(NC(=O)C2CC(=O)N(c3ccc(F)cc3)C2)c(C)c1 (centres undefined)	3	19*	0	8	0	13
CSc1ccc(CN(C)S(=O)(=O)/C=C/c2ccccc2)cc1	-5	1	0	15	.	.
CC1CCCC(C)N1NC(=S)Nc1ccccc1 (centres undefined)	5	4.9*	0	8	-1	-13
CN(C)c1ccc(NC2CC(=O)N(c3cccc(Cl)c3)C2=O)cc1 (centres undefined)	18	0	0	4	.	.
O=C(c1ccco1)N1CCN(C(=O)c2cc3c(Cl)nc4ccccc4c3s2)CC1	-4	0	0	-5	.	.
C=CCNC(=O)C1CCN(C(=O)NCc2ccccc2)CC1	0	10.0*	0	1	0	-1
c1ccc(Nc2ncnc3nc(N4CCc5ccccc5C4)[nH]c23)cc1	7	6.0*	0	-4	0	1
COC(=O)CN/N=C/c1ccc([N+](=O)[O-])cc1[N+](=O)[O-]	7	7.6*	0	2	1	12
COC(=O)c1ccc(OC(=O)C2CC(=O)N(c3ccc(C)cc3C)C2)cc1 (centres undefined)	8	5.0*	0	14	0	-10
COc1cc(C2NC(=O)NC(C)=C2C(C)=O)cc([N+](=O)[O-])c1O (centres undefined)	24	7.8*	0	9	1	10
Cc1cc(C)nc(N2CC(=O)N(C)C2=N)n1	-8	5.5*	0	-1	0	4
O=c1[nH]c(=S)c2c(n1-c1ccccc1)CCC2	5	5.9*	0	6	1	9
O=C(O)C1CC=C(Cl)CC1C(=O)Nc1ccn[nH]1 (centres undefined)	-6	10.0*	0	6	0	0
CCOCCCNC(=O)Cn1ncc2c1-c1cc(C)ccc1OC2	5	0	0	5	.	.
